# In PubChem BioAssay (NCATS):
# Values joined by “and” are separate entries in the source; they are usually repeats but may differ in a detail not shown here. Equal entries are not always repeated. Results filed as inconclusive are left out. Where a call stands in place of a potency, no number is given. Active and inactive are the calls of the source. Unless noted, the call rests on the fitted dose curve; in most records, active means well fitted curve in the direction sought with a large enough effect; inconclusive means small, poorly fitted or top-dose-only effect, or another doubt; inactive means no such curve, though single readings can be large; an effect the other way counts as inactive or inconclusive.
# Legend:
# [1] = target: Cytochrome P450 2D6 (Homo sapiens) (UniProt P10635); assay: Cytochrome P450 family 2 subfamily D member 6 (CYP2D6) small molecule antagonists: luciferase biochemical (cell-free) qHTS assay (AID 1645840; active means well fitted curve in the direction sought with a large enough effect in the repeat runs; an effect the other way counts as inactive or inconclusive; further: nearly all actives have a fitted effect of over 55% in size; further: potency means the concentration at half of the fitted maximal effect)
# Sequence of Cytochrome P450 2D6 (Homo sapiens) (P10635 whole entry, looked up): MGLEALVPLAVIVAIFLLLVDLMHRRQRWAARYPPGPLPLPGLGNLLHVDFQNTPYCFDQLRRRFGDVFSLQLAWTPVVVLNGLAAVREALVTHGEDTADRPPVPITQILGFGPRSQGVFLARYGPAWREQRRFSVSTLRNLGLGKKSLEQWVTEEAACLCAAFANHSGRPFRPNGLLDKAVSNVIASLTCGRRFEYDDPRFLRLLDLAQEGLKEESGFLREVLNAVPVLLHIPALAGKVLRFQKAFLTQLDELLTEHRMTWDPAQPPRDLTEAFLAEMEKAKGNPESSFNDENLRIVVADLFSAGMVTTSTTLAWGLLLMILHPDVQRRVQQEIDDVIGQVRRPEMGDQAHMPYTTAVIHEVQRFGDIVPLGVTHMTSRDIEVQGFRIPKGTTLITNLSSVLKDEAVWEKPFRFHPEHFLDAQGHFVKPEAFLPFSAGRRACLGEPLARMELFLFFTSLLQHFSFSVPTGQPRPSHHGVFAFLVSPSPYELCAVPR
# In short: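 P450-Glo luminescent screen: recombinant CYP2D6 enzyme–proluciferin substrate mix preincubated with compound 10 min at room temperature, then NADPH regeneration added for 1 h at room temperature. Detection reagent added for 20 min; luciferin light read as relative luminescence units.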
# [2] = target: Cytochrome P450 2C9 (Homo sapiens) (UniProt P11712); assay: Cytochrome P450 family 2 subfamily C member 9 (CYP2C9) small molecule antagonists: luciferase biochemical (cell-free) qHTS assay (AID 1645842; active means well fitted curve in the direction sought with a large enough effect in the repeat runs; an effect the other way counts as inactive or inconclusive; further: nearly all actives have a fitted effect of over 55% in size; further: potency means the concentration at half of the fitted maximal effect)
# Sequence of Cytochrome P450 2C9 (Homo sapiens) (P11712 whole entry, looked up): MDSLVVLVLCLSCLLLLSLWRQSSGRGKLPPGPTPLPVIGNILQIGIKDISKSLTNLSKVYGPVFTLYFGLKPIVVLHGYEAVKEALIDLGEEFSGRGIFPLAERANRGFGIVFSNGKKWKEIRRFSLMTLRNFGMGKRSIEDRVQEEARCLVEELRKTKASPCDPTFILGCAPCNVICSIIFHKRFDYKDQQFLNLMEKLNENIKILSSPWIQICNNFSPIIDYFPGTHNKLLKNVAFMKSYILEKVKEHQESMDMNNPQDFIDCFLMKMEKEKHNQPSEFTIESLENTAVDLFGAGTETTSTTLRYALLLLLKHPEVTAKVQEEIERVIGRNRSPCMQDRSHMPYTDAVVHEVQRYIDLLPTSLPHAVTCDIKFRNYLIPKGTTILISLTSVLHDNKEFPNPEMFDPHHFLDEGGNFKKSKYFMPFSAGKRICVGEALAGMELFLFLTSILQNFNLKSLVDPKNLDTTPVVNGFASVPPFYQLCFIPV
# In short: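 Luminescence, after 20 min with luciferin detection reagent, reflected CYP2C9 turnover during a 1 h NADPH-driven reaction at 37C. Enzyme-substrate mix contained 0.4% bovine serum albumin and was preincubated with compound 10 min at room temperature.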
# [3] = Primary qHTS for inhibitors of nuclear receptor binding SET domain protein 2 (NSD2) in an isogenic RCH-ACV NSD2 p.E1099K mutant (9B) (AID 1645876); further: nearly all actives have a fitted effect of over 70% in size; further: potency means the concentration at half of the fitted maximal effect
# [4] = Primary qHTS for inhibitors of nuclear receptor binding SET domain protein 2 (NSD2) in an RCH-ACV wild type WT cells (2C) (AID 1645877); further: nearly all actives have a fitted effect of over 70% in size; further: potency means the concentration at half of the fitted maximal effect
# [5] = target: Glutathione peroxidase 1 (Homo sapiens) (UniProt P07203); assay: Primary qHTS Assay for Inhibitors of Recombinant Selenoprotein Glutathione Peroxidase 1 (GPX1) (AID 1845191); further: nearly all actives have a fitted effect of over 65% in size
# Sequence of Glutathione peroxidase 1 (Homo sapiens) (P07203 whole entry, looked up): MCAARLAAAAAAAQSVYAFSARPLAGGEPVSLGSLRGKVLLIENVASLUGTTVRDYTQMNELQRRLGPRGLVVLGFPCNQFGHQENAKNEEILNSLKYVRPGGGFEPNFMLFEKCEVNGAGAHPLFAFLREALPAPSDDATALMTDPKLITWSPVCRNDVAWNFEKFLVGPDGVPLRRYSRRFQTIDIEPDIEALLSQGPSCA
# In short: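 Recombinant GPX1 (10 nM final) was preincubated with compound for 30 min at room temperature, then reacted with 1 mM GSH, 0.5 mM CHP, 0.5 mM NADPH and 100 nM glutathione reductase; NADPH fluorescence (340/450 nm) was read at 0 and 15 min.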
# [6] = target: Cytochrome P450 3A4 (Homo sapiens) (UniProt P08684); assay: Cytochrome P450 family 3 subfamily A member 4 (CYP3A4) small molecule antagonists: luciferase qHTS assay (AID 1645841; active means well fitted curve in the direction sought with a large enough effect in the repeat runs; an effect the other way counts as inactive or inconclusive; further: nearly all actives have a fitted effect of over 45% in size; further: potency means the concentration at half of the fitted maximal effect)
# Sequence of Cytochrome P450 3A4 (Homo sapiens) (P08684 whole entry, looked up): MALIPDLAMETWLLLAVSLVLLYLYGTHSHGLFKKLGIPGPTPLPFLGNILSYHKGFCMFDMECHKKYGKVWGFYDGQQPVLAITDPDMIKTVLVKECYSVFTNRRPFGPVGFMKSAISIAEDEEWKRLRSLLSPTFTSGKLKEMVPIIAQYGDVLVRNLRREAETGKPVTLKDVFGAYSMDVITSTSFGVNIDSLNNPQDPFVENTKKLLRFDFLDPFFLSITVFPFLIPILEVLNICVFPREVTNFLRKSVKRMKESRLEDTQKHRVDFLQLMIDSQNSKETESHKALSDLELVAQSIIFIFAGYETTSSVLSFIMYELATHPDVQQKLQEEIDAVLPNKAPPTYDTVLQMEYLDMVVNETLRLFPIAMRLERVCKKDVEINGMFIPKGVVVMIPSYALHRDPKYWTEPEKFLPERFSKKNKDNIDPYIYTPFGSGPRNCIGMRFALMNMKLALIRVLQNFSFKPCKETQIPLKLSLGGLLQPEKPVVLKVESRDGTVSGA
# In short: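 P450-Glo CYP3A4 enzyme with proluciferin substrate was preincubated with DMSO-dissolved compounds for 10 min at room temperature. NADPH regeneration solution started a 1 h reaction. Detection reagent stopped it, and luminescence was read after 20 min.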
# [7] = target: Rap guanine nucleotide exchange factor 3 (Homo sapiens) (UniProt O95398); assay: Confirmatory qHTS for antagonist of cAMP-regulated guanine nucleotide exchange factor 3 (EPAC1) (AID 1645880); further: potency means the concentration at half of the fitted maximal effect; nearly all actives have a fitted effect of over 55% in size
# Sequence of Rap guanine nucleotide exchange factor 3 (Homo sapiens) (O95398 whole entry, looked up): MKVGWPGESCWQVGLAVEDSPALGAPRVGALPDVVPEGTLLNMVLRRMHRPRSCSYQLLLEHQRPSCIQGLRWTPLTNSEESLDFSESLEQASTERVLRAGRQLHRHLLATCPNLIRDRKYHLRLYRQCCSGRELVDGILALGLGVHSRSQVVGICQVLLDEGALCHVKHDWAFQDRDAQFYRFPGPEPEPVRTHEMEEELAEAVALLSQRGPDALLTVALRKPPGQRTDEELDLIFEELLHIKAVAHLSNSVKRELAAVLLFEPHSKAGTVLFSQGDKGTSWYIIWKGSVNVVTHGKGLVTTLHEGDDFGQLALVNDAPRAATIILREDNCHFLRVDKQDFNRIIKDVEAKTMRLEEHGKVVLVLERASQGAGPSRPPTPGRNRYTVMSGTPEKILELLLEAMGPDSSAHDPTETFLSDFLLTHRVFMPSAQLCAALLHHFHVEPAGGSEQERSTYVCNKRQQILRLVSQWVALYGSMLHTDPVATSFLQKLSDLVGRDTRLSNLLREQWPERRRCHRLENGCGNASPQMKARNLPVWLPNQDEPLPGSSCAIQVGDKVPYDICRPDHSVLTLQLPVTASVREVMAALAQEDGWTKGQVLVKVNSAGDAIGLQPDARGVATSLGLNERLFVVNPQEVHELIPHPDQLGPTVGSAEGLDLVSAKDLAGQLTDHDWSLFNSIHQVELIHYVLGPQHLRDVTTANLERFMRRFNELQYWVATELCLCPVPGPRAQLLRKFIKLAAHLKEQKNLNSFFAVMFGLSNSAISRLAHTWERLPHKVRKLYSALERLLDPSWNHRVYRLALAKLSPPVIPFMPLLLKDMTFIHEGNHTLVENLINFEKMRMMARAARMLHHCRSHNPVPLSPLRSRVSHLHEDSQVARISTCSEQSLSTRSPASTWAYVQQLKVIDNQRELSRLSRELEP
# In short: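 Nucleotide exchange uses 100 nM EPAC1, 250 nM RAP1B-BODIPY-GDP and 50 uM GDP, with compounds in a concentration-titration series. After 5 min at room temperature, fluorescence (480 nm ex/540 nm em) is read every 5 min for 30 min. Data are normalized to control ATA and DMSO.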
# [8] = target: Rap guanine nucleotide exchange factor 3 (Homo sapiens) (UniProt O95398); assay: Confirmatory qHTS for agonist of cAMP-regulated guanine nucleotide exchange factor 3 (EPAC1) (AID 1645881);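 further: EPAC1 catalysed release of BODIPY-GDP from Rap1B seen as fluorescence loss; nearly all actives have a fitted effect of over 75% in size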
# [9] = target: Rap guanine nucleotide exchange factor 4 (Homo sapiens) (UniProt Q8WZA2); assay: Confirmatory qHTS for agonist of cAMP-regulated guanine nucleotide exchange factor 4 (EPAC2) (AID 1645884);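 further: nucleotide exchange releases bodipy-GDP from Rap1 and this lowers its fluorescence; nearly all actives have a fitted effect of over 65% in size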
# Sequence of Rap guanine nucleotide exchange factor 4 (Homo sapiens) (Q8WZA2 whole entry, looked up): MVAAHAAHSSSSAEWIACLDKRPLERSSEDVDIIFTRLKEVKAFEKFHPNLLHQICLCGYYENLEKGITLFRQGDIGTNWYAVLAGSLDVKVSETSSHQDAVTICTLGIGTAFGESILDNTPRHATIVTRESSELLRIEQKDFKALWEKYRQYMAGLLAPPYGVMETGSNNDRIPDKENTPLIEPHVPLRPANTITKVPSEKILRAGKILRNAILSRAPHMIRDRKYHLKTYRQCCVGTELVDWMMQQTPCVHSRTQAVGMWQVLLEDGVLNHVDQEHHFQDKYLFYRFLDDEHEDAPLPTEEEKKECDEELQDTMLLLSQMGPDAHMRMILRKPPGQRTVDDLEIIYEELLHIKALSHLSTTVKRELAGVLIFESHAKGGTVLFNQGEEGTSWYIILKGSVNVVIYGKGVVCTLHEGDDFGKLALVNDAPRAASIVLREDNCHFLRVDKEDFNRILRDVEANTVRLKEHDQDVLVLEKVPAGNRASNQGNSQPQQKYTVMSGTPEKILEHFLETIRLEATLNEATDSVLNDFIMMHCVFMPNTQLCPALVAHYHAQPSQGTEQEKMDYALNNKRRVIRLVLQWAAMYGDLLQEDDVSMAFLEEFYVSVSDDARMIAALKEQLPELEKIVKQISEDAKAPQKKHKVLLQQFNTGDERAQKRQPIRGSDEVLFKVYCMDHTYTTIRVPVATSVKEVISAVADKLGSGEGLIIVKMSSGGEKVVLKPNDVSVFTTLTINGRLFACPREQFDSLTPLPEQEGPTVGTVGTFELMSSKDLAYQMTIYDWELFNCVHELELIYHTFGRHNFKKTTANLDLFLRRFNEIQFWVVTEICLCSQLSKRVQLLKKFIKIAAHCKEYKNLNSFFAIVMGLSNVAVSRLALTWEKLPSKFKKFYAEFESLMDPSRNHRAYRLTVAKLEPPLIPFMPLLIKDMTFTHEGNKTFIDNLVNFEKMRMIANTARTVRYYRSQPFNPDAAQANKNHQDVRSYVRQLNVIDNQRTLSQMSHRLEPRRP
# [10] = target: Rap guanine nucleotide exchange factor 4 (Homo sapiens) (UniProt Q8WZA2); assay: Confirmatory qHTS for antagonist of cAMP-regulated guanine nucleotide exchange factor 4 (EPAC2) (AID 1645885); further: nearly all actives have a fitted effect of over 25% in size
# [11] = target: Rap guanine nucleotide exchange factor 3 (Homo sapiens) (UniProt O95398); assay: Counterscreen qHTS for antagonist of cAMP-regulated guanine nucleotide exchange factor 3 (EPAC1) (AID 1645888);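 further: fluorescence loss as bound BODIPY-GDP is released from Rap1B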
# In short: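 Measured: fluorescence of BODIPY-GDP bound to Rap1B, which falls as exchange proceeds. Conditions include 50 uM competing GDP, 5 and 30 min reads, and a later cAMP challenge for antagonist detection.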
smiles,measurement,setting,value
O=C(Nc1ccc([N+](=O)[O-])cc1)Nc1ccc([N+](=O)[O-])cc1,Potency,[1],inactive
same,Potency,[2],inactive
same,Potency,[3],inactive
same,Potency,[4],inactive
same,Potency,[5],inactive
C[C@@]12C(=O)OC(=O)[C@]1(C)C1CCC2O1,Potency,[1],inactive
same,Potency,[2],inactive
same,Potency,[3],2990 nM (active)
same,Potency,[4],2660 nM (active)
same,Potency,[5],inactive
CCCCCCCCCCCCCCCCO,Potency,[1],inactive
same,Potency,[2],inactive
same,Potency,[3],inactive
same,Potency,[4],inactive
same,Potency,[5],inactive
CC(=O)O[C@]1(C(C)=O)CC[C@H]2[C@@H]3C=C(C)C4=CC(=O)CC[C@]4(C)[C@H]3CC[C@@]21C,Potency,[1],inactive
same,Potency,[2],12300 nM (active)
same,Potency,[3],inactive
same,Potency,[4],inactive
same,Potency,[5],inactive
C[N+]1(C)CCC(=C(c2ccccc2)c2ccccc2)CC1,Potency,[1],13800 nM (active)
same,Potency,[2],inactive
same,Potency,[5],inactive
CCCCc1cc2ccccc2c(OCCN(C)C)n1,Potency,[1],2190 nM (active)
same,Potency,[2],inactive
same,Potency,[4],18800 nM (active)
Cc1c[nH]c2ccccc12,Potency,[1],inactive
same,Potency,[2],inactive
same,Potency,[3],inactive
same,Potency,[4],inactive
same,Potency,[5],inactive
N[C@H](C(=O)O)[C@@H](O)c1ccc(O)c(O)c1,Potency,[1],inactive
same,Potency,[2],inactive
same,Potency,[3],inactive
same,Potency,[5],inactive
O=C(Nc1cccc(C2=NCCN2)c1)Nc1cccc(C2=NCCN2)c1,Potency,[1],inactive
same,Potency,[2],inactive
same,Potency,[3],10300 nM (active)
same,Potency,[5],inactive
O=C(CCCN1CC=C(n2c(=O)[nH]c3ccccc32)CC1)c1ccc(F)cc1,Potency,[1],246 nM (active)
same,Potency,[2],inactive
same,Potency,[3],inactive
same,Potency,[4],inactive
same,Potency,[5],inactive
O=C1C(CCS(=O)c2ccccc2)C(=O)N(c2ccccc2)N1c1ccccc1 (stereo not given),Potency,[1],inactive
same,Potency,[2],3090 nM (active)
same,Potency,[5],inactive
C[C@H]1O[C@@H](O[C@H]2CC[C@@]3(C)[C@H](CC[C@@H]4[C@@H]3C[C@@H](O)[C@]3(C)[C@@H](C5=CC(=O)OC5)CC[C@]43O)C2)C[C@H](O)[C@@H]1O[C@H]1C[C@H](O)[C@H](O[C@H]2C[C@H](O)[C@H](O[C@@H]3O[C@H](CO)[C@@H](O)[C@H](O)[C@H]3O)[C@@H](C)O2)[C@@H](C)O1,Potency,[1],inactive
same,Potency,[2],inactive
same,Potency,[3],66.8 nM (active)
same,Potency,[4],94.4 nM (active)
same,Potency,[5],inactive
C/C=C/c1ccc(O)c(OC)c1,Potency,[1],inactive
same,Potency,[2],2190 nM (active)
same,Potency,[5],inactive
CCNC(=O)/C=C/c1cccc(Br)c1,Potency,[1],inactive
same,Potency,[2],inactive
same,Potency,[4],inactive
CCc1nn(CCCN2CCN(c3cccc(Cl)c3)CC2)c(=O)n1CCOc1ccccc1,Potency,[1],977 nM (active)
same,Potency,[2],inactive
same,Potency,[5],inactive
CC(=O)Nc1ccc(S(=O)(=O)Nc2ccc([N+](=O)[O-])cc2)cc1,Potency,[1],inactive
same,Potency,[2],13800 nM (active)
same,Potency,[3],inactive
same,Potency,[4],inactive
same,Potency,[5],inactive
CCCN(CCc1cccs1)[C@H]1CCc2c(O)cccc2C1,Potency,[1],169 nM (active) and 195 nM (active)
same,Potency,[2],inactive
same,Potency,[5],inactive
O=C(Nc1ncc([N+](=O)[O-])s1)c1cccs1,Potency,[2],9770 nM (active)
CC(C(=O)O)c1cccc(Oc2ccccc2)c1 (stereo not given),Potency,[1],inactive
same,Potency,[3],inactive
same,Potency,[4],inactive
NC1CCN(c2nc3c(cc2F)c(=O)c(C(=O)O)cn3-c2ccc(F)cc2F)C1 (stereo not given),Potency,[1],inactive
same,Potency,[2],inactive
same,Potency,[5],inactive
CCCCCCCCCCCCCC[N+](C)(C)Cc1ccccc1,Potency,[1],347 nM (active)
same,Potency,[3],335 nM (active)
same,Potency,[4],237 nM (active)
CC(C)(Cc1c[nH]c2ccccc12)NCC(O)COc1ccccc1C#N (stereo not given),Potency,[2],inactive
O=C1OC(CN2CCOCC2)CN1/N=C/c1ccc([N+](=O)[O-])o1 (stereo not given),Potency,[2],inactive
CN(Cc1ccc(C(C)(C)C)cc1)Cc1cccc2ccccc12,Potency,[1],123 nM (active)
same,Potency,[3],inactive
same,Potency,[4],inactive
same,Potency,[5],inactive
Nc1nc(-c2ccccc2)c(Br)c(=O)[nH]1,Potency,[6],inactive
same,Potency,[2],inactive
same,Potency,[3],inactive
same,Potency,[4],inactive
same,Potency,[5],inactive
O=C1OC2(c3ccccc31)c1cc(Br)c(O)c(Br)c1Oc1c2cc(Br)c(O)c1Br,Potency,[6],17400 nM (active)
same,Potency,[2],12300 nM (active)
C=C1c2cccc(O)c2C(O)=C2C(=O)[C@]3(O)C(O)=C(C(N)=O)C(=O)[C@@H](N(C)C)[C@@H]3[C@@H](O)[C@H]12,Potency,[6],inactive
same,Potency,[2],inactive
same,Potency,[3],inactive
same,Potency,[7],47800 nM (active)
same,outcome,[8],inactive
same,outcome,[9],inactive
same,Potency,[10],inactive
same,outcome,[11],inactive
CC(C)Nc1cccnc1N1CCN(C(=O)c2cc3cc(NS(C)(=O)=O)ccc3[nH]2)CC1,Potency,[2],1950 nM (active)
COc1cc(O)c(C(=O)c2ccccc2)cc1S(=O)(=O)O,Potency,[1],inactive
same,Potency,[2],inactive
same,Potency,[5],inactive
CNCCCCOc1ccccc1Cc1ccccc1,Potency,[2],inactive
